SARS 3CLpro inh: SARS-CoV 3CLpro protease inhibition. P0C6X7. recombinant SARS-CoV 3CLpro, quenched FRET peptide cleavage. inhibition, % at 6 µM. 290,000 compounds, 0.14% hits; in the data active = inhibition above about 12%
BH1578 lux ind: induces V. cholerae light production without autoinducers; V. cholerae BH1578 lux reporter, luminescence, 6 h; activation, % at 18.7 µM; 350,000 compounds, 0.16% hits; AID 588436; in the data active = activation mostly above about 9.7%, no sharp cut-off
PrPC TRFRET: cell surface PrPC inhibition, primary TR-FRET screen | P04156 | TR-FRET read-out | inhibition, % at 13.8 µM | 370,000 compounds, 0.43% hits | AID 720596; in the data active = inhibition above about 24%
FBA Mtb inh: Mtb fructose-bisphosphate aldolase inhibition; 360,000 compounds, 2.3% hits; purified M. tuberculosis FBA, fluorescence read-out; inhibition, % at 1 µM
Target sequence (P9WQA3 whole entry, looked up): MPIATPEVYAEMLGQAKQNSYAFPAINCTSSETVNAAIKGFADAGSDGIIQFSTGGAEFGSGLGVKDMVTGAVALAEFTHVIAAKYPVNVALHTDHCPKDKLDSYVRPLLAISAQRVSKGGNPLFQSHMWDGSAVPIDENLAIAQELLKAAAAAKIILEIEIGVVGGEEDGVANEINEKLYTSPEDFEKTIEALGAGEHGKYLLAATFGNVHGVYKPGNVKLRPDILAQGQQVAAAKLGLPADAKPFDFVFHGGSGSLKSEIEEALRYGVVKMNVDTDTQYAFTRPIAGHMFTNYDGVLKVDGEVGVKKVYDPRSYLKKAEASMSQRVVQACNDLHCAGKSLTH
GDH-TPI counter-1: inhibits GDH-TPI coupling enzymes, artifact for Mtb FBA screen; GDH-TPI coupled enzyme counterscreen, NADH absorbance; inhibition, % at 4.8 µM; 360,000 compounds, 1.2% hits; in the data active = inhibition above about 30%
Mtb FBA confirm: Mtb FBA inhibition, confirmed. shares compounds with FBA Mtb inh. purified M. tuberculosis FBA, fluorescence read-out. inhibition, % at 1 µM. 5,600 compounds, 78% hits. AID 651616
GDH-TPI counter-2: GDH-TPI inhibition counter-screen for FBA inhibitors; shares compounds with FBA Mtb inh; GDH-TPI coupled enzyme counterscreen, fluorescence; inhibition, % at 1 µM; 5,600 compounds, 81% hits; AID 652141; in the data active = inhibition above about 10%
GDH-TPI dose: inhibits GDH-TPI coupling enzymes in dose response; shares compounds with FBA Mtb inh; GDH-TPI coupled enzyme assay, fluorescence, artifact counterscreen; IC50, µM; 170 compounds, 79% hits; call rule not given here
A number is an active result; 0 = inactive; - = no result given; + = active, no number. The list is not random: actives were taken first. Their share in the collection is about 3.9%. Cut-off read from the data, not from the text of the source, unless noted: active = inhibition above about 27%; inactive = the rest.

SMILES | SARS 3CLpro inh | BH1578 lux ind | PrPC TRFRET | FBA Mtb inh | GDH-TPI counter-1 | Mtb FBA confirm | GDH-TPI counter-2 | others
c1cncc(-c2nc3ccccc3[nH]2)c1 | 0 | 0 | 0 | 0 | 0 | - | -
COc1ccc(N2CCN(CCC(=O)c3ccc4ccccc4c3)CC2)cc1 | 0 | 0 | 0 | 0 | 0 | - | -
Cc1ccc(S(=O)(=O)c2c(N)n(NC(=O)c3ccco3)c3nc4ccccc4nc23)cc1 | 0 | 0 | 0 | 35 | 0 | 0 | 0
CCOC(=O)C1CCN(S(=O)(=O)c2ccc3c4c(cccc24)C(=O)N3CC)CC1 | - | 0 | 0 | 42.6 | 0 | 48.9 | 30.5
CC1(c2nc3ccccc3[nH]2)CCC(=O)N1C1CC1 (centres undefined) | - | - | 0 | 0 | - | - | -
[N-]=[N+]=NCc1cn2cccnc2n1 | 0 | 0 | 0 | 63 | 0 | 79 | 63
COc1ccc(N2C3=C(C(=O)CC(C)(C)C3)C(c3ccccc3OC)C3=C2CC(C)(C)CC3=O)cc1 | 0 | 0 | 0 | 50 | 0 | 76 | 60
Cc1ccc(C2OC34CCCCCC3C(C#N)(C(=N)O4)C2(C#N)C#N)cc1 (centres undefined) | 0 | 0 | 0 | 70 | 0 | 119 | 102
Cn1ccc2c(-c3cccc4ccccc34)cc3c(c21)C1CCC3O1 (centres undefined) | - | - | 0 | 58 | - | 60 | 42
O=C(N/N=C/c1ccc2c(c1)OCO2)c1cc(-c2ccccc2Cl)nc2ccccc12 | 0 | 0 | 0 | 0 | 0 | - | -
Cc1ccc(S(=O)(=O)N2CCCCC2)cc1NC(=O)Cn1cnc2c1c(=O)n(C)c(=O)n2C | - | 0 | 0 | 0 | 0 | - | -
CC(CC(=O)Nc1ccc2c(c1)c(=O)n(C)n2-c1cccs1)c1ccccc1 (centres undefined) | - | 0 | 0 | 0 | 0 | - | -
Fc1ccccc1/C=N/n1cnnc1 | 0 | 0 | 0 | 0 | 0 | - | -
CCOC(=O)c1ccc2nc(C)c3c(c2c1)OC(C)C3 (centres undefined) | 0 | 0 | 0 | 38 | 0 | 175 | 130
C/C(=N\N(C)C)C1=C(O)c2ccccc2C1=O | 0 | 0 | 0 | 0 | 0 | - | -
Nc1ncc2c(n1)-c1ccoc1CC2 | 0 | 0 | 0 | 36.4 | 0 | 124.8 | 103.4
CCCCOC(=O)CNc1n[nH]c(=S)[nH]c1=O | 0 | 0 | 0 | 0 | 0 | - | -
COc1ccc(-c2oc3ccccc3c2C(=O)OCc2ccc(O)cc2)cc1 | 0 | 0 | 0 | 74.4 | 0 | 59.8 | 63.5
COc1ccc(-c2cc(-c3nc4ccccn4c3NCc3ccccc3)ccc2OC)cc1 | - | 0 | 85.3 | 36.3 | 0 | 166.5 | 136.3
O=C(c1ccc(C(=O)N2CCCc3ccccc32)s1)N1CCCc2ccccc21 | 0 | 0 | 0 | 0 | 0 | - | -
COc1ccc2c(COC(=O)c3n[nH]c4ccccc34)cc(=O)oc2c1 | 0 | 0 | 0 | 35 | 0 | 124 | 107
Cc1cccc(CS(=O)(=O)c2ncc(Cl)c(C(=O)Nc3c(C)cccc3C)n2)c1 | 0 | 0 | 0 | 0 | 0 | - | -
O=S(=O)(c1ccc(F)cc1)N1CN2CCN(C2)C1 | 0 | 0 | 0 | 30 | 0 | 0 | 0
CCN(CC)CCN1C2=C(C(=O)CC(C)(C)C2)C(c2cccc(F)c2)C2=C1CC(C)(C)CC2=O | 0 | 0 | 0 | 83 | 0 | + | 200
COc1ccc(C2CC(=O)C(c3ccc(Cl)c(Cl)c3)=CN2Cc2ccccc2)cc1 (centres undefined) | - | - | 0 | - | - | - | -
SMILES | SARS 3CLpro inh | BH1578 lux ind | PrPC TRFRET | FBA Mtb inh | GDH-TPI counter-1 | Mtb FBA confirm | GDH-TPI counter-2 | others
c1ccc(SCc2cn3cccnc3n2)nc1 | 0 | 0 | 0 | 74 | 0 | 65 | 39
O=C(COC(=O)c1ccccc1NCCO)NCC1CCCCC1 | - | 0 | 0 | 71 | 0 | 100 | 76
COc1ccccc1C(=O)N/C(=C\c1cn(S(=O)(=O)N(C)C)c2ccccc12)C(=O)N1CCCCC1 | 0 | 0 | 0 | 0 | 0 | - | -
COc1cc(CCC(=O)NCc2ccc(F)cc2)cc(OC)c1OC | 0 | 0 | 0 | 33 | 0 | 54 | 47
Cn1c(=O)c(-c2ccccc2)c(O)c2ccccc21 | 0 | 0 | 0 | 0 | 0 | - | -
COc1cccc(C(=O)N2CCC3(CC2)OCCO3)c1 | 0 | 0 | 0 | 0 | 0 | - | -
O=C(Nc1ccc(F)cc1)c1ccc2snnc2c1 | 0 | 0 | 0 | 46 | 0 | 122 | 114
C=CCn1c(=O)c(C(=O)Nc2ccccc2O)c(O)c2ccccc21 | 0 | 0 | 0 | 28.9 | 0 | 0 | 23.7
CC[C@@H](C)[C@H](NC(=O)Cc1c(C)c2c(cc(C)c3c(C)coc32)oc1=O)C(=O)O | 0 | 0 | 0 | 64 | 0 | 112 | 94
CC12CCC(=O)N1c1c(sc3nc(N4CCOCC4)c4c(c13)CCCC4)C(=O)N2 (centres undefined) | 0 | 0 | 0 | 63 | 0 | 122 | 113
Cc1nc2sc3c(O)cc(=O)[nH]c3c2c(C)c1C | 0 | 0 | 0 | 33.1 | 0 | 73.3 | 68.8
COCc1cc(=O)n2[nH]cc(-c3ccsc3)c2n1 | 0 | 0 | 0 | 54.7 | 0 | 93.7 | 84.3
Cc1nn(CCC(=O)O)c2nc(-c3cccnc3)cc(C(F)(F)F)c12 | 0 | 0 | 0 | 0 | 0 | - | -
COCCn1c(N)c(N(Cc2ccccc2)C(=O)CSCC(=O)Nc2ccc(OC)cc2)c(=O)[nH]c1=O | - | 0 | 0 | 0 | 0 | - | -
O=S(=O)(NCCN1CCOCC1)c1cc(Cl)ccc1Cl | 0 | 0 | 0 | 0 | 0 | - | -
Cc1ccc(-c2nc3c(c(=O)[nH]c(=O)n3Cc3ccccc3)n2C)o1 | 0 | 0 | 0 | 36 | 0 | 98 | 115
Cn1cnc(S(=O)(=O)N2CCN(c3cccc(Cl)c3)CC2)c1 | 0 | 0 | 0 | 0 | 0 | - | -
CCCn1nnc(NC(=S)NC(=O)c2cccs2)n1 | 0 | 0 | 0 | 37.4 | 0 | 39.2 | 24.7
CC(C)c1[nH]nc2c1C(c1ccc3c(c1)OCO3)NC2=O (centres undefined) | - | - | 0 | - | - | - | -
CC(C)c1ccc(NC(=S)N2CCCC2)cc1 | 0 | 0 | 0 | 0 | 0 | - | -
COc1ccc(-c2ccc(C(=O)O)c(=O)[nH]2)cc1 | 0 | 0 | 0 | 71 | 0 | 106 | 81
C=CCNc1cnn(-c2ccc(C)cc2)c(=O)c1Sc1ccc(C)cc1 | 0 | 0 | 0 | 41.1 | 0 | 55.8 | 46.8
CCC(C)Sc1cc(-c2nc3cc(C)ccn3c2NC2CCCCC2)ccc1OC (centres undefined) | - | 0 | 0 | 0 | 0 | - | -
CCOC(=O)/C=C/[C@H]1CCc2cccc(Cl)c2O1 | - | 0 | 0 | 67 | 0 | 0 | 0
Cc1c(NC(=O)COc2ccc3ccc(=O)oc3c2)c(=O)n(-c2ccccc2)n1C | - | 0 | 0 | 79 | 0 | 64 | 57
SMILES | SARS 3CLpro inh | BH1578 lux ind | PrPC TRFRET | FBA Mtb inh | GDH-TPI counter-1 | Mtb FBA confirm | GDH-TPI counter-2 | others
COc1ccccc1-c1nc2ccccc2nc1-c1ccccc1OC | 0 | 0 | 0 | 28.4 | 0 | 165.8 | 140.5
CN(c1ccccc1C(=O)NC1CC2CCC1C2)S(=O)(=O)c1ccccc1 (centres undefined) | 0 | 0 | 0 | 0 | 0 | - | -
Fc1ccc(-c2nc(-c3cccs3)[nH]c2-c2ccc(F)cc2)cc1 | 0 | 0 | 0 | 50.4 | 0 | + | +
O=C(O)c1cc(O)ccc1N=Nc1ccccc1 | 0 | 0 | 0 | 0 | 0 | - | -
Cc1ccc(-c2nc3ccc(Br)cn3c2Cc2cccc(Cl)c2)cc1 | - | - | 0 | 0 | - | - | -
N#C/C(=C(/O)C(Cl)(Cl)Cl)c1nc2ccccc2[nH]1 | 0 | 0 | 0 | 0 | 0 | - | -
